Inconclusive results are not listed. Active and inactive are the calls of the source. Calls come from the whole dose curve; as a rule, active = well fitted activation curve with a large enough effect; inconclusive = small, poorly fitted or top-dose-only effect; inactive = no such curve, though single readings can be large or run the other way.

The nature of the test: qHTS assay for re-activators of p53 using a Luc reporter: Hit Validation with no p53 Expressed. Note: 0% is about no effect. To be noted: p53-null cells, luciferase reporter counter-screen; series mostly up to 46.1 µM; activity change, positive = activation: at the top concentration. Summed up:
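Without p53 expression, cells (1000/well, Opti-MEM + 10% FBS) were exposed 24 h at 37 deg C to compounds in a 1:5 series from 10 mM stock (top 46.1 µM in well). Luminescent signal read 10 min after Amplite addition; actives flag unspecific activation.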
Take `CCOc1ccc2cc(C#N)c(SCC(=O)OC)nc2c1`: the “activity change, positive = activation” value was 90% (inactive).

For `O=C(Nc1ccc2c(c1)CCC2)c1ccccc1`, the “activity change, positive = activation” value was 24.9% (inactive).

In the case of `CCc1nnc(NC(=O)CCC(=O)Nc2ccccc2)s1`, the “activity change, positive = activation” value is 6.24% (inactive).

Consider `O=C(Nc1cccnc1Cl)c1cc(-c2ccccc2O)on1`, for which the “activity change, positive = activation” value was 49% (inactive).

As for `c1ccc(-c2ccc(-c3ccccn3)nn2)nc1`, the “activity change, positive = activation” value was 35.1% (inactive).

Consider `Oc1ccccc1-c1cc(-c2ccccc2)n[nH]1`, for which the “activity change, positive = activation” value was 60.7% (inactive).

Turning to `O=C(CC(Nc1ccc(F)cc1)C(=O)OCC(=O)c1cccs1)c1ccccc1` (stereo not given), the “activity change, positive = activation” value was 9.18% (inactive).

With `Cc1ccccc1C(=O)Nc1ccc(Br)cn1`, the “activity change, positive = activation” value is 27.2% (inactive).

Consider `CC1(C)NC(=O)N(CC(=O)N2CCN(S(=O)(=O)c3ccccc3C(F)(F)F)CC2)C1=O`, for which the “activity change, positive = activation” value is 12.1% (inactive).

`Brc1c(CSc2nc3ccccc3s2)nc2ncccn12`: the “activity change, positive = activation” value is 60.7% (inactive).

For the compound `C=CCn1c(P(C)(=O)O)nc2ccccc21`, the “activity change, positive = activation” value was 36% (inactive).

For the compound `CCc1ccc2c(CN(CC)Cc3nc4ccccc4c(=O)[nH]3)cc(=O)oc2c1`, the “activity change, positive = activation” value is 39.4% (inactive).

Regarding `N/C(=N\OC(=O)c1ccccc1Cl)c1ccc(Cl)cc1`, the “activity change, positive = activation” value is 46.8% (inactive).

Consider `O=C(NCCN1CCCCC1)Nc1cccc(C(F)(F)F)c1`, for which the “activity change, positive = activation” value was -5.59% (inactive).

In the case of `Cn1c(=N)n(CC(=O)c2ccc(Cl)c(Cl)c2)c2ccccc21`, the “activity change, positive = activation” value was 57.6% (inactive).

For `C/C(=N\N=c1/scc(C)n1Cc1ccco1)c1cccc([N+](=O)[O-])c1`, the “activity change, positive = activation” value was 26.8% (inactive).

With `COc1ccc(C2/C(=C(/O)c3ccc(C)cc3)C(=O)C(=O)N2CCCN2CCOCC2)cc1` (stereo not given), the “activity change, positive = activation” value is -2.06% (inactive).

For `CCC(=O)c1ccc(OC(=O)Cc2ccc(OC)cc2)cc1`, the “activity change, positive = activation” value is -69% (inactive).

Regarding `O=C(NCC1CCCO1)c1ccc(NC(=O)c2cccc([N+](=O)[O-])c2)cc1` (stereo not given), the “activity change, positive = activation” value is 65.6% (inactive).

`Cc1ccc(C2C(C#N)=C(N)Oc3cc4c(cc32)OCO4)cc1` (stereo not given): the “activity change, positive = activation” value is 41% (inactive).

For `CNc1ccc(/C=C/C(=O)c2ccc(C)cc2)cc1[N+](=O)[O-]`, the “activity change, positive = activation” value is 4.5% (inactive).

As for `O=C(COC(=O)c1cccnc1Cl)Nc1ccc(N2CCCCC2)cc1`, the “activity change, positive = activation” value is -51.2% (inactive).

As for `N#CC1=C(N)N2C(=C(C#N)C13CCCCC3)SC1CCCCC12O` (stereo not given), the “activity change, positive = activation” value is -19.8% (inactive).

With `CCOc1ccc(NC(=O)C(c2ccccn2)N(C(=O)CCl)c2ccc(OC)cc2)cc1` (stereo not given), the “activity change, positive = activation” value is 0.805% (inactive).

Consider `O=C1/C(=C/Nc2ccc3c(c2)OCO3)CCc2ccccc21`, for which the “activity change, positive = activation” value is -43.5% (inactive).

On to `O=C(O)C1C2C=CC(C2)C1C(=O)Nc1ccccc1Br` (stereo not given), for which the “activity change, positive = activation” value is -31.3% (inactive).

Take `Cc1cnc(C(=O)OCC(=O)c2csc(N3CCCCC3)n2)cn1`: the “activity change, positive = activation” value is 19.9% (inactive).

As for `COc1ccc2c(c1)CCC/C2=N\NC(=O)c1ccoc1C`, the “activity change, positive = activation” value is -0.779% (inactive).

On to `CC(=O)N1CCC(C(=O)Nc2ccc(S(=O)(=O)NCCc3ccccc3)cc2)CC1`, for which the “activity change, positive = activation” value was -14.8% (inactive).

As for `Cc1cccnc1NC(=O)c1ccc([N+](=O)[O-])o1`, the “activity change, positive = activation” value was 83.6% (inactive).

As for `Cc1nc(NC(=O)C2CC3CCCC(C2)C3=O)sc1C` (stereo not given), the “activity change, positive = activation” value is 18.7% (inactive).

As for `Cc1cc(Br)c(S(=O)(=O)NCCN2CCOCC2)cc1C`, the “activity change, positive = activation” value is -38.1% (inactive).

Take `CN(C)c1ccc(/C=N/Nc2nncc3ccccc23)cc1`: the “activity change, positive = activation” value was 59.1% (inactive).

In the case of `Cc1cc(NC(=O)c2ccco2)sc1C`, the “activity change, positive = activation” value is -3.27% (inactive).

On to `O=C(NC12CC3CC(CC(C3)C1)C2)c1ccc(-c2cccc(Cl)c2)o1`, for which the “activity change, positive = activation” value was 79.9% (inactive).

For the compound `COC(=O)c1nn(-c2ccc(-c3ccccc3)cc2)cc1O`, the “activity change, positive = activation” value was 13.6% (inactive).

In the case of `CCOC(=O)N/N=C\c1ccc(C)s1`, the “activity change, positive = activation” value was 10.1% (inactive).

`Cc1cc(C(=O)COC(=O)c2cccc(O)c2)c(C)n1C1CC1`: the “activity change, positive = activation” value was -26.1% (inactive).

Consider `CCN(CC(=O)NCc1cccs1)c1ccc(S(=O)(=O)N2CCOCC2)cn1`, for which the “activity change, positive = activation” value is -11.2% (inactive).

`O=C(CSc1nc2ccccc2c(=O)[nH]1)c1ccc(O)c(O)c1`: the “activity change, positive = activation” value was -15.6% (inactive).

For the origin of these results see PubChem BioAssay AID624331 (National Center for Advancing Translational Sciences (NCATS), 2012).
